Data taken from the supplement of paper PMC10849652.
About 7,900 targets were measured; listed, in parts, are those with a hit and a random draw of the rest. About 0.6% of all pairs of compound and target were hits.

Experiments:
Experiment in all cases: log2 fold change, soluble protein after heating vs DMSO (PISA); higher = thermal stabilisation; K562 cells, 10 uM, 30 min; active = over 0.2 and 3.5 SD of the protein, either way, in both replicates (recomputed)
[1] = compound: CS(=O)(=O)c1ccc(-c2cnc(N)c(C(=O)Nc3ccccc3)n2)cc1
Procedure, shortened: (§1)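 K562 cells at 2×10^6 cells/mL were treated with 10 μM compound for 30 min. Aliquots were heated for 3 min across 48°C-58°C, pooled, and extracted in PBS with 0.5% NP-40 at 4°C; soluble protein was the supernatant after 21,000xg for 90 min. Soluble protein was quantified by TMTpro 16plex LC-MS/MS with channel sums equalised, and reported as log2 fold change in thermal stability against DMSO controls, with values from duplicates.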

crizotinib = compound: C[C@@H](Oc1cc(-c2cnn(C3CCNCC3)c2)cnc1N)c1c(Cl)ccc(F)c1Cl [crizotinib]
Procedure, shortened: as §1

[2] = compound: C[C@@H]1COCCN1C2=NC(=NC(=C2)C3(CC3)S(=O)(=O)C)C4=C5C=CNC5=CC=C4
Procedure, shortened: as §1

[3] = compound: C[C@H](C1=CC=C(C=C1)C(=O)NC2=C3C=CNC3=NC=C2)N
Procedure, shortened: as §1

duvelisib = compound: C[C@H](Nc1ncnc2nc[nH]c12)c1cc2cccc(Cl)c2c(=O)n1-c1ccccc1 [duvelisib]
Procedure, shortened: as §1

gandotinib = compound: Cc1cc(Nc2cc(CN3CCOCC3)c3nc(C)c(Cc4ccc(Cl)cc4F)n3n2)n[nH]1 [gandotinib]
Procedure, shortened: as §1

tozasertib = compound: Cc1cc(Nc2cc(N3CCN(C)CC3)nc(Sc3ccc(NC(=O)C4CC4)cc3)n2)n[nH]1 [tozasertib]
Procedure, shortened: as §1

[4] = compound: Cc1cc(SCc2sc(-c3ccc(C(F)(F)F)cc3)nc2C)ccc1OCC(=O)O
Procedure, shortened: as §1

doramapimod = compound: Cc1ccc(-n2nc(C(C)(C)C)cc2NC(=O)Nc2ccc(OCCN3CCOCC3)c3ccccc23)cc1 [doramapimod]
Procedure, shortened: as §1

ispinesib = compound: Cc1ccc(C(=O)N(CCCN)[C@@H](c2nc3cc(Cl)ccc3c(=O)n2Cc2ccccc2)C(C)C)cc1 [ispinesib]
Procedure, shortened: as §1

Measured: log2 fold change

ICAM1 (UniProt P05362)
inactive: [1] 0.052 | crizotinib 0.142 | [2] 0.026 | [3] -0.069 | duvelisib 0.024 | gandotinib -0.134 | tozasertib -0.062 | [4] -0.054 | doramapimod -0.012 | ispinesib 0.121

GALC (UniProt P54803)
Sequence of UniProt P54803 (P54803 whole entry, looked up): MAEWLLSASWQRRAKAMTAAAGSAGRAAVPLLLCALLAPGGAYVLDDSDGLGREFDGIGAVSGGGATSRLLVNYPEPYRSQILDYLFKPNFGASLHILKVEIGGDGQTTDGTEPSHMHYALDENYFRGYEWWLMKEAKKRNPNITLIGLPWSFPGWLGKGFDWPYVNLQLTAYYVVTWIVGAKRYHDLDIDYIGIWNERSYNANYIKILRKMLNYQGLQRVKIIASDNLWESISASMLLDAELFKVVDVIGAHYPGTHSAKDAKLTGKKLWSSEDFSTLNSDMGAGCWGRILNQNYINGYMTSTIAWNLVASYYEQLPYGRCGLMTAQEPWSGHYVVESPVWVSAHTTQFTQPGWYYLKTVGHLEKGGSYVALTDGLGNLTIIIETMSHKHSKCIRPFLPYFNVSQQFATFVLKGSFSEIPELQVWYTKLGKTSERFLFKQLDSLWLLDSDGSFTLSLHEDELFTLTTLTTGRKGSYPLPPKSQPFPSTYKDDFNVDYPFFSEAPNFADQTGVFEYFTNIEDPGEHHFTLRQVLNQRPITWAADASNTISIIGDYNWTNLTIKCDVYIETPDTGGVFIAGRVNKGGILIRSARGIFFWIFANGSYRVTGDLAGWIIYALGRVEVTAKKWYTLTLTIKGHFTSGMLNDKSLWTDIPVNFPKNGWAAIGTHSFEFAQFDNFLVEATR
inactive: [1] 0.03 | crizotinib -0.023 | [2] 0.03 | [3] -0.012 | duvelisib -0.049 | gandotinib 0.008 | tozasertib 0.033 | [4] 0 | doramapimod -0.01 | ispinesib -0.135

HDGFL2 (UniProt Q7Z4V5)
Sequence of UniProt Q7Z4V5 (Q7Z4V5 whole entry, looked up): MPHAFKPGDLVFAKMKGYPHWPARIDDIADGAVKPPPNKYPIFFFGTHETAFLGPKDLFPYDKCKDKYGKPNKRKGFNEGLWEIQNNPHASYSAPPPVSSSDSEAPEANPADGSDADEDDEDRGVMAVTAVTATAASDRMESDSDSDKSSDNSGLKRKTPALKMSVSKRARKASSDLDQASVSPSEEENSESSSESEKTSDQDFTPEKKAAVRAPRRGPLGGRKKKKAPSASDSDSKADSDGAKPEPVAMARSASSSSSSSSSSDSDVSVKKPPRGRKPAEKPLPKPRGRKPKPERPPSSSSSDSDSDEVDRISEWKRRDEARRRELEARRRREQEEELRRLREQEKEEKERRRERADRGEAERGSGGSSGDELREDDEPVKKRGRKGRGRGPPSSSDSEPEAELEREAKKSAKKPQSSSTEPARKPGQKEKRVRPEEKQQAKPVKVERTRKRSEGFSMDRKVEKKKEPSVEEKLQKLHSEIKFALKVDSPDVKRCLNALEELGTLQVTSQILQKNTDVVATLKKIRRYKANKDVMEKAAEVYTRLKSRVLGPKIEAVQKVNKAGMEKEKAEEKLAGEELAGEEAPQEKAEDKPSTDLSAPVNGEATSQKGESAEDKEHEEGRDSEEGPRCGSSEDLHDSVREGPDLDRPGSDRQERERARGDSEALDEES
inactive: [1] 0.086 | crizotinib -0.007 | [2] -0.052 | [3] -0.04 | duvelisib -0.047 | gandotinib 0.005 | tozasertib -0.004 | [4] -0.061 | doramapimod -0.045 | ispinesib 0.019

FIZ1 (UniProt Q96SL8)
Sequence of UniProt Q96SL8 (Q96SL8 whole entry, looked up): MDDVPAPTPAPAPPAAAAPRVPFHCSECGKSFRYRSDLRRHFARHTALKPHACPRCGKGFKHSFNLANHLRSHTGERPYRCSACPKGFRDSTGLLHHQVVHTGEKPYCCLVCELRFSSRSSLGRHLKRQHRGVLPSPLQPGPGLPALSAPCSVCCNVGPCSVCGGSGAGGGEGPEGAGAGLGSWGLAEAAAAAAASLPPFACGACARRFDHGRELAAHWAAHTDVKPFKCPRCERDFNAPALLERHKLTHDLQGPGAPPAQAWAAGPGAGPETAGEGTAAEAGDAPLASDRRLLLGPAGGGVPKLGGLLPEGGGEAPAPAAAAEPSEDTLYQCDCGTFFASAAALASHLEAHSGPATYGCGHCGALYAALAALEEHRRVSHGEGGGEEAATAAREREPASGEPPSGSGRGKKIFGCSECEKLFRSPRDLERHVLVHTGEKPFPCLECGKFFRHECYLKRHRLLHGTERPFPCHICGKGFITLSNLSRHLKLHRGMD
inactive: [1] -0.05 | crizotinib 0.018 | [2] -0.354 | [3] 0.074 | duvelisib -0.251 | gandotinib 0.024 | [4] 0.017 | doramapimod 0.044

HNRNPH1 (UniProt P31943)
inactive: [1] 0.027 | crizotinib -0.171 | [2] -0.012 | [3] 0.02 | duvelisib -0.026 | gandotinib -0.017 | tozasertib -0.01 | [4] 0.126 | doramapimod -0.012 | ispinesib -0.068

GNL3 (UniProt Q9BVP2)
Sequence of UniProt Q9BVP2 (Q9BVP2 whole entry, looked up): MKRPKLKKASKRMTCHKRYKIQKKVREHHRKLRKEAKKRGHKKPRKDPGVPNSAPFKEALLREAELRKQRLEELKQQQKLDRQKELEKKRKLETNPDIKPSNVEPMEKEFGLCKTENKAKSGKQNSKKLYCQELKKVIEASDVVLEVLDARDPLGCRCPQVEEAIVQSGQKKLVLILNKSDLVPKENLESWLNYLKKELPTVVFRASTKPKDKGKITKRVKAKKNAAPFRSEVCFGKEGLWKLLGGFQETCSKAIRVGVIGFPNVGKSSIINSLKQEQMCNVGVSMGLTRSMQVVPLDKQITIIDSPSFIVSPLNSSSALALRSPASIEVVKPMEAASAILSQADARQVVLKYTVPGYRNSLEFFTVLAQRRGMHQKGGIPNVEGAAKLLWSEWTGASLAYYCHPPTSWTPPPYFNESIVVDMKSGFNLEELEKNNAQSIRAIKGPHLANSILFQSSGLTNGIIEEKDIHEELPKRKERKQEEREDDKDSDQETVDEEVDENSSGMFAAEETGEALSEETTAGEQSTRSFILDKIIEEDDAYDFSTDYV
inactive: [1] 0.126 | [2] -0.009 | [3] 0.065 | duvelisib 0.124 | gandotinib 0.098 | tozasertib -0.079 | [4] -0.053

HSPA2 (UniProt P54652)
Sequence of UniProt P54652 (P54652 whole entry, looked up): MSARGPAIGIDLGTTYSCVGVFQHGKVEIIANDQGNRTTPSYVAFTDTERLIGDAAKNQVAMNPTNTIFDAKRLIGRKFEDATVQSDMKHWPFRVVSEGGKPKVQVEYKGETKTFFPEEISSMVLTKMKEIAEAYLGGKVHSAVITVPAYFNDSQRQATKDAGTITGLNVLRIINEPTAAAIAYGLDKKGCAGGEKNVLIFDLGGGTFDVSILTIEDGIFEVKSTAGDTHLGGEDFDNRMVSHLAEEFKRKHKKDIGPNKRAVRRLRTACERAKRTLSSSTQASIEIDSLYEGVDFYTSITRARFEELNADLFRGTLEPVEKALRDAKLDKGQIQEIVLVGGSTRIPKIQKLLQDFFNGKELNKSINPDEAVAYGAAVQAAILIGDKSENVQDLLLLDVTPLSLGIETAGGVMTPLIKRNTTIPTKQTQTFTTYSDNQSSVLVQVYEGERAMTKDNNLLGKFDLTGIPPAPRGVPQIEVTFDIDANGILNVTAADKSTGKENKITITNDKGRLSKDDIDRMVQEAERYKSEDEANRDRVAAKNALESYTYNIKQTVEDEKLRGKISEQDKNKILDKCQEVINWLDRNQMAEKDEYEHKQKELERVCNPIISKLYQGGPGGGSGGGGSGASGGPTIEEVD
inactive: [1] 0.011 | crizotinib 0.123 | doramapimod -0.003 | ispinesib -0.025

FCF1 (UniProt Q9Y324)
Sequence of UniProt Q9Y324 (Q9Y324 whole entry, looked up): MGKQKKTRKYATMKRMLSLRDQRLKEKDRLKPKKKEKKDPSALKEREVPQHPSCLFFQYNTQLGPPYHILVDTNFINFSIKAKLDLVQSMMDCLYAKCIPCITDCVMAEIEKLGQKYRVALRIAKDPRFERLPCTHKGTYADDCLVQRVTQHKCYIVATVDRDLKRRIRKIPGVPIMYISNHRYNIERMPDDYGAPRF
inactive: [1] 0.06 | crizotinib -0.054 | [2] -0.225 | duvelisib -0.592 | gandotinib 0.155 | tozasertib 0.021 | [4] 0.103 | doramapimod 0.244 | ispinesib -0.095

FGG (UniProt P02679)
inactive: gandotinib -0.153 | ispinesib -0.052

IFNGR1 (UniProt P15260)
Sequence of UniProt P15260 (P15260 whole entry, looked up): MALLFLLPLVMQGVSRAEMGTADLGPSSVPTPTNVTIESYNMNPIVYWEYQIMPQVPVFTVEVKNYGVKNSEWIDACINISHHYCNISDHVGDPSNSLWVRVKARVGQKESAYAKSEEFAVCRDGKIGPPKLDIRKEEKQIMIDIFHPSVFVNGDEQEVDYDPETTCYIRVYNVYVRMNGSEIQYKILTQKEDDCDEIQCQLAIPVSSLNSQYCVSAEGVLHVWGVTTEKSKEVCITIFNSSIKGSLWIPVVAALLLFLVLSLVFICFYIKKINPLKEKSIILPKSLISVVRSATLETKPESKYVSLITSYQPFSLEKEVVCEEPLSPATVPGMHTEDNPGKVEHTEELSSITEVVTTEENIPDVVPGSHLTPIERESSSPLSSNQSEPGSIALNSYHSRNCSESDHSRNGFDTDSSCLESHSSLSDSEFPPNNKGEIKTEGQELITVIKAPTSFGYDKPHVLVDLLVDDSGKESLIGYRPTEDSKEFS
inactive: [1] 0.135 | [2] -0.1 | [3] 0.068 | duvelisib -0.059 | gandotinib -0.053 | tozasertib -0.19 | [4] -0.162 | ispinesib -0.041

HNRNPUL1 (UniProt M0R247)
inactive: [1] -0.057 | crizotinib 0.151 | [3] 0.722 | duvelisib 0.673 | tozasertib -0.187 | [4] -0.374 | doramapimod -0.014

HSPA8 (UniProt E9PN89)
inactive: [1] 0.12 | crizotinib 0.063 | [2] 0.024 | [3] 0.377 | gandotinib -0.068 | tozasertib -0.122 | doramapimod 0

HNRNPK isoform 3 (UniProt P61978)
inactive: [1] -0.056 | crizotinib -0.009 | [2] -0.237 | duvelisib 0.038 | gandotinib -0.082 | tozasertib 0.004 | [4] -0.037 | doramapimod 0.05 | ispinesib 0.014

FCHO1 (UniProt O14526)
inactive: [1] 0.033 | crizotinib -0.118 | [2] 0.158 | [3] 0.161 | duvelisib -0.039 | tozasertib 0.043 | [4] 0.109 | doramapimod -0.009 | ispinesib -0.264

GBE1 (UniProt Q04446)
Sequence of UniProt Q04446 (Q04446 whole entry, looked up): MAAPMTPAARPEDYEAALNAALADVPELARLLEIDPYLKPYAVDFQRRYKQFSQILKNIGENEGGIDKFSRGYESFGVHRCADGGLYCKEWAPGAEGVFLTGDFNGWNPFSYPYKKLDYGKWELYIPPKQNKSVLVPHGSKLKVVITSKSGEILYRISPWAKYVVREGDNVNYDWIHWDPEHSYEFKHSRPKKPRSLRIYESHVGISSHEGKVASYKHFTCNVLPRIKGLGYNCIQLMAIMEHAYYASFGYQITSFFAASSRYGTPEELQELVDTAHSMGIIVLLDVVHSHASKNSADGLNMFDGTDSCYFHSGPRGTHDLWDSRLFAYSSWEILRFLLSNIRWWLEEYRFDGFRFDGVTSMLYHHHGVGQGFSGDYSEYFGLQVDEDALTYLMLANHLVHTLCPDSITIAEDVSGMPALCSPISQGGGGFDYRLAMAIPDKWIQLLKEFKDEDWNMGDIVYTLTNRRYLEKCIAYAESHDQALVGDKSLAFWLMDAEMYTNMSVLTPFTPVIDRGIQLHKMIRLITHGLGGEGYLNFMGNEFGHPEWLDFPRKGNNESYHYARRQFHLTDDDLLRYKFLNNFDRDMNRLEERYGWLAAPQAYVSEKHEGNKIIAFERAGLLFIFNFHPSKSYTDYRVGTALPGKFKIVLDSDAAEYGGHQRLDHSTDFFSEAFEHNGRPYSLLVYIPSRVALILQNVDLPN
active: crizotinib -0.565
inactive: [2] -0.054 | [3] 0.193 | duvelisib -0.026 | tozasertib -0.001 | [4] 0.094 | doramapimod -0.02 | ispinesib -0.286

GPNMB (UniProt Q14956)
inactive: [2] -0.151

GDE1 (UniProt Q9NZC3)
Sequence of UniProt Q9NZC3 (Q9NZC3 whole entry, looked up): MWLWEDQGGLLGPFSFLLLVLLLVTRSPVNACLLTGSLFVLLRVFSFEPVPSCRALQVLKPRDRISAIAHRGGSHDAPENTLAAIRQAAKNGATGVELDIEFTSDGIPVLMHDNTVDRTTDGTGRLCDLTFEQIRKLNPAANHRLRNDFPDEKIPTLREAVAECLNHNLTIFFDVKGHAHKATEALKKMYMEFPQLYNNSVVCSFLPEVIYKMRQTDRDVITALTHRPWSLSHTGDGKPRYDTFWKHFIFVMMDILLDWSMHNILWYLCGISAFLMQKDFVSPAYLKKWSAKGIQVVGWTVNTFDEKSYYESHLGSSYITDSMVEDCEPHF
inactive: [1] 0.033 | crizotinib 0.063 | [2] 0.077 | [3] -0.087 | duvelisib -0.014 | tozasertib 0.077 | [4] -0.067 | doramapimod 0.074 | ispinesib 0.051

GSTT1 (UniProt P30711)
Sequence of UniProt P30711 (P30711 whole entry, looked up): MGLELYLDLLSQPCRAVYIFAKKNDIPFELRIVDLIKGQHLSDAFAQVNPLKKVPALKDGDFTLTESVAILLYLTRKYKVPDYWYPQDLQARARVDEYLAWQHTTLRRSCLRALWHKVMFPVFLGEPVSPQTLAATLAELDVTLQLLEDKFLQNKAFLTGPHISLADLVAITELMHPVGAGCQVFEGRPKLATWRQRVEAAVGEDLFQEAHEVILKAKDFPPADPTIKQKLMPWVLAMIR
inactive: [2] 0.19 | [3] 0.002 | duvelisib 0.1 | gandotinib 0.19 | tozasertib 0.017 | [4] -0.061 | doramapimod -0.003 | ispinesib 0.026
active: crizotinib 0.332
